From PubChem BioAssay (NCATS)
Results filed as inconclusive are left out. Active and inactive are the calls of the source. The call rests on the fitted dose curve; in most records, active means well fitted curve in the direction sought with a large enough effect; inconclusive means small, poorly fitted or top-dose-only effect, or another doubt; inactive means no such curve, though single readings can be large; an effect the other way counts as inactive or inconclusive.

Assays:
[1] = Quantitative highthroughput screen to assess conditional lethalithy of NOMO1 cells grown in RPMI1640 with untreated serum (RPMI+s) (AID 1963876); further: nearly all actives have a fitted effect of over 35% in size;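 on viability: 100% = DMSO wells and 0% = empty wells without cells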
In short: (§1)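 Each medium arm—HPLM with 10% dialyzed FBS, or RPMI1640 with 5 mM glucose and 10% untreated or dialyzed FBS—was screened against an 11-point, 3-fold compound titration for 48 h at 37 °C, with CellTiter-Glo luminescence as endpoint.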

[2] = Quantitative highthroughput screen to assess conditional lethalithy of NOMO1 cells grown in RPMI1640 with dialyzed fetal bovine serum (RPMI+ds) (AID 1963877); further: nearly all actives have a fitted effect of over 30% in size;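 on viability: series mostly up to about 46 µM; 100% = DMSO control wells and 0% = empty wells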
In short: as §1

[3] = Quantitative highthroughput screen to assess conditional lethalithy of NOMO1 cells grown in Human Plasma-Like Medium with dialyzed fetal bovine serum (HPLM+ds) (AID 1963878); further: nearly all actives have a fitted effect of over 35% in size;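 on viability: 100% = DMSO wells and 0% = empty wells on each plate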
In short: as §1

[4] = Quantitative highthroughput screen to assess conditional lethalithy of P12 Ichikawa cells grown in Human Plasma-Like Medium with dialyzed fetal bovine serum (HPLM+ds) (AID 1963879); settings: Potency: viability; further: nearly all actives have a fitted effect of over 35% in size; on viability: series mostly up to about 46 µM
In short: as §1

[5] = Quantitative highthroughput screen to assess conditional lethalithy of P12 Ichikawa cells grown in RPMI1640 with dialyzed fetal bovine serum (RPMI+ds) (AID 1963880); settings: Potency: P12-Ichikawa viability; further: nearly all actives have a fitted effect of over 35% in size;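 on viability: 100% = DMSO wells and 0% = empty wells on each plate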
In short: as §1

[6] = Quantitative highthroughput screen to assess conditional lethalithy of P12 Ichikawa cells grown in RPMI1640 with untreated serum (RPMI+s) (AID 1963881); settings: Potency: viability; further: nearly all actives have a fitted effect of over 35% in size;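 on viability: series mostly up to about 46 µM; 100% = DMSO wells and 0% = empty wells without cells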
In short: as §1

[7] = Quantitative highthroughput screen to assess conditional lethalithy of SEM cells grown in Human Plasma-Like Medium with dialyzed fetal bovine serum (HPLM+ds) (AID 1963882); further: nearly all actives have a fitted effect of over 35% in size; on viability: series mostly up to about 46 µM
In short: as §1

[8] = Cellular viability qHTS for adrenocortical cancer (ACC) cell line SW-13 (AID 1963989); settings: SW-13 ACC cells viability, CellTiter-Glo, 48 h; activity (max response): active compounds read low; further: nearly all actives have a fitted effect of over 65% in size;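 on activity (max response): cells grown in serum-free medium with ITS supplement; on the % scale 0 is the no-effect control and ±100 the full control effect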
In short: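 Luminescent ATP read-out (CellTiter-Glo, 20 min at room temperature) measured metabolically competent SW-13 cells after 48 h compound treatment. Final concentrations spanned up to 46 uM; bortezomib served as positive control.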

[9] = Cellular viability qHTS for adrenocortical cancer (ACC) cell line NCI-H295R (AID 1963990); further: nearly all actives have a fitted effect of over 60% in size
In short: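 IC50 and maximal efficacy derive from four-parameter logistic modelling of titration curves, with reads scaled between DMSO-only wells (0%) and doxorubicin hydrochloride (100% inhibition). Compounds spanned up to 46 uM over 48 h.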

[10] = Quantitative highthroughput screen to assess conditional lethalithy of SEM cells grown in RPMI1640 with unreated serum (RPMI+s) (AID 1963883); further: nearly all actives have a fitted effect of over 35% in size;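 on viability: 100% = DMSO wells and 0% = empty wells without cells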
In short: as §1

[11] = Quantitative highthroughput screen to assess conditional lethalithy of SEM cells grown in RPMI1640 with dialyzed fetal bovine serum (RPMI+ds) (AID 1963884); further: nearly all actives have a fitted effect of over 35% in size;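 on viability: series mostly up to about 46 µM; 100% = DMSO control wells and 0% = empty wells without cells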
In short: as §1
Potency means the concentration at half of the fitted maximal effect.

N[C@@H](Cc1c[nH]c2ccc(O)cc12)C(=O)O
inactive: Potency [1] | Potency [2] | Potency [3] | Potency [4] | Potency [5] | Potency [6] | Potency [7] | activity (max response) [8] 10.6% | Potency [9]

O=C(NC[C@H](O)CN1CCc2ccccc2C1)c1cc(NC2COC2)ncn1
inactive: Potency [1] | Potency [2] | Potency [3] | Potency [4] | Potency [5] | activity (max response) [8] -16.9% | Potency [9]

C[C@H](NC(=O)C(C#N)=Cc1cccc(Br)n1)c1ccccc1
active: Potency [1] 2.64 µM | Potency [2] 3.32 µM | Potency [3] 1.87 µM | Potency [4] 1.48 µM | Potency [5] 2.35 µM | Potency [7] 1.32 µM | Potency [10] 0.935 µM | Potency [11] 1.32 µM

CC#CCn1c(N2CCC[C@@H](N)C2)nc2c1c(=O)n(Cc1nc(C)c3ccccc3n1)c(=O)n2C
inactive: Potency [1] | Potency [2] | Potency [3] | Potency [4] | Potency [5] | Potency [7] | Potency [10] | Potency [11] | activity (max response) [8] 0.332% | Potency [9]

CCCNS(=O)(=O)Nc1ncnc(OCCOc2ncc(Br)cn2)c1-c1ccc(Br)cc1
inactive: Potency [1] | Potency [2] | Potency [3] | Potency [4] | Potency [5] | Potency [7] | Potency [9]

CN(C)c1cccc(-c2c3c(=O)n(-c4ccccc4Cl)[nH]c3cc(=O)n2C)c1
inactive: activity (max response) [8] -1.86% | Potency [9]
active: Potency [1] 0.933 µM | Potency [2] 0.831 µM | Potency [3] 0.588 µM | Potency [4] 0.831 µM | Potency [5] 1.17 µM | Potency [7] 1.05 µM | Potency [10] 1.05 µM | Potency [11] 0.831 µM

COc1ccc(C=Cc2cc(OC)c(OC)c(OC)c2)cc1O
inactive: Potency [1] | Potency [2] | Potency [3] | Potency [4] | Potency [6] | Potency [10] | Potency [11]

NC[C@H]1O[C@H](O[C@H]2[C@@H](O)[C@@H](O[C@H]3O[C@H](CO)[C@@H](O)[C@H](N)[C@@H]3O)[C@H](N)C[C@@H]2N)[C@H](N)C[C@H]1O
inactive: Potency [1] | Potency [2] | Potency [3] | Potency [4] | Potency [6] | Potency [7] | Potency [10] | Potency [11]

Cc1c(C)c2c(c(C)c1O)CCC(C)(COc1ccc(CC3SC(=O)NC3=O)cc1)O2 (configuration not stated)
active: Potency [7] 16.6 µM
inactive: Potency [1] | Potency [2] | Potency [3] | Potency [4] | Potency [6] | Potency [9]

CC(C(C)N1CC(=O)NC(=O)C1)N1CC(=O)NC(=O)C1 (configuration not stated)
active: Potency [4] 13.2 µM | Potency [6] 1.66 µM
inactive: Potency [1] | Potency [2] | Potency [3] | activity (max response) [8] 12.5%

C[C@]12CCC(=O)C=C1[C@@H]1CC1[C@H]1[C@H]3[C@@H]4C[C@H]4[C@@]4(CCC(=O)O4)[C@@]3(C)CC[C@H]12 (some centres not stated)
inactive: Potency [1] | Potency [2] | Potency [3] | Potency [4] | Potency [6] | Potency [10]

CC(=O)OCC(=O)[C@@]1(O)CC[C@H]2[C@@H]3CCC4=CC(=O)C=C[C@]4(C)[C@@H]3[C@@H](O)C[C@@]21C
inactive: Potency [1] | Potency [2] | Potency [3] | Potency [4] | Potency [6] | Potency [10] | Potency [11]

COc1cc(O)c2c(c1)C1OC1C[C@H](O)[C@H](O)C(=O)C=CC[C@H](C)OC2=O (some centres not stated)
active: Potency [1] 13.2 µM | Potency [2] 13.2 µM | Potency [3] 10.5 µM | Potency [4] 18.7 µM | Potency [5] 18.7 µM | Potency [7] 4.69 µM | Potency [10] 7.43 µM | Potency [11] 4.18 µM | Potency [8] 15.8 µM | Potency [9] 15.8 µM

Clc1ccc(-c2nc3sccn3c2C=NOCc2ccc(Cl)c(Cl)c2)cc1
inactive: Potency [1] | Potency [2] | Potency [3] | Potency [4] | Potency [5] | Potency [7] | Potency [11]

CCC(C=C[C@@H]1OC(=O)C=C[C@H]1C)=C[C@H](C)CC=CC(C)=C[C@@H](C)C(=O)[C@@H](C)[C@H](O)[C@@H](C)CC(C)=CC(=O)O
active: Potency [1] 0.11 µM | Potency [2] 0.0877 µM | Potency [3] 0.0782 µM | Potency [4] 0.11 µM | Potency [6] 0.0877 µM | Potency [7] 0.0349 µM | Potency [10] 0.0156 µM | Potency [11] 0.022 µM

C#CCN(C)CC1=Cc2ccccc2Oc2ccccc21
inactive: Potency [1] | Potency [2] | Potency [3] | Potency [4] | Potency [6] | activity (max response) [8] 0.599% | Potency [9]

CCOc1cc(C=C2C(=O)N(c3ccccc3)N=C2C)cc(Cl)c1OCC(=O)OC
inactive: Potency [1] | Potency [2] | Potency [3] | Potency [4] | Potency [6]

O=C(C=Cc1cccnc1)NCCCCC1CCN(C(=O)c2ccccc2)CC1
active: Potency [1] 0.0059 µM | Potency [2] 0.0033 µM | Potency [3] 0.0026 µM | Potency [4] 0.003 µM | Potency [6] 0.0047 µM | Potency [10] 0.0026 µM | Potency [11] 0.0019 µM

CC1(C)SCCN(S(=O)(=O)c2ccc(OCC#CCO)cc2)[C@@H]1C(=O)NO
inactive: Potency [1] | Potency [2] | Potency [3] | Potency [4] | Potency [6] | Potency [7] | Potency [10] | Potency [11]

O=NN(CCCl)C(=O)NCCCl
inactive: Potency [1] | Potency [2] | Potency [3] | Potency [4] | Potency [5] | Potency [7] | activity (max response) [8] 15.2% | Potency [9]
